Assay outcomes deposited in PubChem BioAssay by National Center for Advancing Translational Sciences (NCATS).
FUS suppressor = rescues growth of FUS-expressing yeast; Potency, µM (doses to about 76.6 µM), most hits filed as activators; S. cerevisiae FUS-expressing, growth rescue, OD600, 24 h; 0.24% of 390,000 active; also: nearly all actives have a fitted effect of over 55% in size
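Absorbance at 600 nm, taken 24hr after compound addition, measured rescue of FUS-yeast growth at 30C. Induction used 2% galactose with seeding at OD 0.005. Controls: CP55940 from 92uM final, DMSO only.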
aSyn yeast inh = rescues yeast growth from alpha-synuclein toxicity. Yeast expressing alpha-synuclein, growth rescue, BacTiter-Glo, 24 h. Potency, µM (series often up to 46.1 µM), actives largely listed as activators. 0.14% of 370,000 active. AID 652106; also: nearly all actives have a fitted effect of over 65% in size
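Readout is rescue of growth in alpha-synuclein-expressing yeast, so inhibitors of toxicity appear as activators. Growth after 24 hr at 30 deg C in galactose medium is quantified by luminescence.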
Abeta yeast res = A-beta toxicity reversal in yeast; AID 1347071; yeast expressing A-beta42, growth rescue, OD600, 48 h; response scale: 0% DMSO, 100% iron-clioquinol control; Potency, µM (top dose mostly 46.1 µM), usual class: activators; 0.063% of 410,000 active; also: nearly all actives have a fitted effect of over 55% in size
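Growth rescue measured by 600 nm absorbance after 48 h yeast culture at 30 C with compound. Values normalized between DMSO and an equimolar ferric chloride plus clioquinol control.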
TDP-43 yeast inh = TDP-43 toxicity inhibition in yeast. TDP-43 expressing yeast growth rescue, BacTiter-Glo, 24 h. Potency, µM (series often up to 46.1 µM), hits mostly activators. 1.8% of 410,000 active. AID 652104; also: nearly all actives have a fitted effect of over 50% in size
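Growth rescue of TDP-43-toxic yeast measured as ATP luminescence (BacTiter-Glo). Cells grown to mid-log in raffinose, induced in galactose at OD600=0.02, exposed to compound 24 hr at 30 deg C.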
Of the large screens only hits and unclear results are named; the others gave an inactive call; ! = a repeat was not active. A selection: hits, their analogues and other compounds. The true share with any hit is near 2.1%. Calls follow the shape of the dose curve; as a rule, active = well fitted curve in the direction sought with a large enough effect; inconclusive = small, poorly fitted or top-dose-only effect, or another doubt; inactive = no such curve, though single readings can be large; an effect the other way counts as inactive or inconclusive.

NNC(=O)c1ccc(CSc2cccc3cccnc23)cc1	none
CC1=NN(/C(=N\c2nnc(C)s2)Nc2ccccc2)[C@H](c2cccc3ccccc23)S1	FUS suppressor inconclusive, TDP-43 yeast inh inconclusive
COc1ccc(-c2nc(CSCC(=O)N3CCN(c4cccc(C)c4)C(C)C3)c(C)o2)cc1OC (stereo not drawn)	FUS suppressor inconclusive, TDP-43 yeast inh 22µM
O=C(/C=C/c1cccc([N+](=O)[O-])c1)c1ccc([N+](=O)[O-])o1	none
Cc1ccc(-n2c(=O)c3cccnc3n2CC(=O)Nc2ccc(Br)cc2)cc1C	none (no result: aSyn yeast inh)
CCN1CCN(C(c2ccccc2Cl)c2sc3nc(-c4ccco4)nn3c2O)CC1 (stereo not drawn)	none (no result: aSyn yeast inh)
Cc1c(C(=O)OCC(=O)NCc2ccc3c(c2)OCO3)cccc1[N+](=O)[O-]	none
CSc1ccccc1NC(=O)N1CCCC(C(=O)c2ccc3c(c2)OCO3)C1 (stereo not drawn)	TDP-43 yeast inh 16µM
Cc1cc(C)c(NC(=O)CNC(=O)COC(=O)Cc2ccccc2C)c(C)c1	none
CCOC(=O)c1c(C)[nH]c(C)c1S(=O)(=O)N1CCC(C(=O)N2CCN(c3cccc(C)c3)C(C)C2)CC1 (stereo not drawn)	none (no result: aSyn yeast inh)
COc1ccc2oc(C(=O)N3CCN(S(=O)(=O)c4c(C)c(C)cc(C)c4C)CC3)c(C)c2c1	none
Cc1cc(C)n(CC(=O)NNC(=O)C2CC(=O)N(Cc3ccccc3Cl)C2)n1 (stereo not drawn)	none
CC[C@@H]1C(c2ccccc2)=NN(c2ccc(Br)cc2)[C@H]1C(=O)N1CCOC1=O	aSyn yeast inh inconclusive, TDP-43 yeast inh inconclusive
C/C(=N\Nc1cc(C)nc(-c2ccccc2O)n1)c1ccccc1	TDP-43 yeast inh 10µM
Cc1cccc(NC2=C(Cl)C(=O)OC2OC(C)C)c1 (stereo not drawn)	TDP-43 yeast inh 13µM
N/C(=N\NC(=O)c1cccs1)c1cc2cc(Cl)ccc2oc1=O	none
Cc1ccc(NC(=O)CN(C)C(=O)c2cccnc2Nc2cccc(C(F)(F)F)c2)cc1	TDP-43 yeast inh 20µM
CC(=O)N1c2ccc(S(=O)(=O)N3CCCCCC3)cc2CC1C(=O)NC(C)C (stereo not drawn)	none (no result: aSyn yeast inh)
Cc1nc2cc(Cl)ccc2n1-c1ccccc1	TDP-43 yeast inh 12.6µM
O=C(Nc1ccc(Nc2ccccc2)cc1)c1ccc(Cl)cc1	none
Cc1ccc(C)c(C(=O)CSc2nnnn2-c2cccnc2)c1	TDP-43 yeast inh 11µM
Cc1ccc(-n2nnnc2-c2cnoc2-c2cccc(F)c2)cc1	TDP-43 yeast inh 14µM
COc1ccc(-c2nc(-c3ccc(O)cc3O)cs2)cc1OC	TDP-43 yeast inh 17.8µM
COC(=O)c1ccccc1NC(=O)c1ccc2c(c1)CC(C)O2 (stereo not drawn)	TDP-43 yeast inh 13µM
O=C1CSC2(C(=O)N(Cc3cccc(C(F)(F)F)c3)c3ccccc32)N1c1ccc(F)c(F)c1 (stereo not drawn)	FUS suppressor inconclusive, TDP-43 yeast inh inconclusive
Cc1cccc(CSc2cccc3cccnc23)c1	TDP-43 yeast inh 18µM
CCCCNc1c(-c2cccc(-c3ccc(OC)cc3)c2)nc2ccc(C)cn12	none
COC(=O)[C@@]1(Cc2ccc(F)cc2)[C@H]2c3cc(C(=O)N(C)C)n(CCc4c[nH]c5ccc(O)cc45)c3C[C@H]2CN1C(=O)c1ccccc1	FUS suppressor 15.8µM
Cc1cccc(C(=O)N2CCC(n3nnc4cc(F)ccc43)CC2)c1	TDP-43 yeast inh 22.4µM
Cc1nnc(-c2cccc(Br)c2)c2cn(-c3ccccc3Cl)nc12	TDP-43 yeast inh 10µM
O=[N+]([O-])c1cccc(-c2ccc(/C=N/NC(=S)Nc3cccc(F)c3)o2)c1	Abeta yeast res inconclusive, TDP-43 yeast inh 18µM
COC(=O)N1C(=O)[C@](CC(C)C)(c2ccccc2)N1C(=O)OC	TDP-43 yeast inh inconclusive
C=CCNC(=O)CN(C(=O)c1csc2ccc(Cl)cc12)c1cccc(Br)c1	none (no result: aSyn yeast inh, Abeta yeast res, TDP-43 yeast inh)
CCCCNc1c(-c2cccc(-c3cc(C(C)=O)cs3)c2)nc2ccc(C)cn12	TDP-43 yeast inh 11µM
COc1ccc(S(=O)(=O)Cc2ccc(C(=O)N3CCN(c4cccc(C)c4C)CC3)o2)cc1	TDP-43 yeast inh 25µM
O=C(NC1CCCCC1)OC1CC2CC1[C@H]1CCCCN1C2=O (stereo partly drawn)	none
COc1ccc(-n2c(C)nc3c(cnn3-c3ccc(C)c(C)c3)c2=O)cc1Cl	none (no result: aSyn yeast inh)
CCOC(=O)C(=Cc1cc(=O)c(OC)co1)C(=O)OCC	TDP-43 yeast inh 13µM
C/C(=N\NC(=O)c1cc2ccccc2cc1O)c1ccccn1	aSyn yeast inh 10µM, Abeta yeast res inconclusive
Clc1ccc(CSc2nnc(CNc3cccc(Cl)c3)o2)cc1	aSyn yeast inh 8.91µM
CC(C)C(=O)N1CCN(c2ccc([N+](=O)[O-])cc2Cl)CC1	TDP-43 yeast inh inconclusive (no result: FUS suppressor)
COc1cccc(C(Nc2ccccc2)c2ccc3ccc(C)nc3c2O)c1 (stereo not drawn)	aSyn yeast inh 17.8µM, Abeta yeast res inconclusive, TDP-43 yeast inh 22.4µM
CCCNS(=O)(=O)c1cccc(C(=O)NC2CCCc3ccccc32)c1 (stereo not drawn)	none
COc1ccc(-c2nc3sc(CCNC(=O)Cc4ccc(F)cc4)c(C)n3n2)cc1	TDP-43 yeast inh inconclusive (no result: aSyn yeast inh)
CCOC(=O)N1CCN(C(=O)CCc2ccc(S(=O)(=O)NC(C)(C)C)cc2)CC1	none
COc1ccc(/C=C/C(=O)c2cc(F)ccc2OC(=O)c2ccccc2)cc1OC	TDP-43 yeast inh 13µM
CCOC(=O)c1sc(=S)n(-c2ccc(Cl)cc2)c1C	TDP-43 yeast inh 25.1µM
CC(=O)c1ccc(NC(=O)C[n+]2cccc(C)c2)cc1	none
CC(=O)Nc1cccc(OCCCOc2cccc([N+](=O)[O-])c2)c1	TDP-43 yeast inh 13µM (no result: FUS suppressor)
COc1cc([C@H]2OC[C@H]3[C@@H]2CO[C@H]3c2ccc(O)c(OC)c2)ccc1O	none
CCC(C)N(C(=O)CN1C(=O)C2CCCCN2C(=O)c2ccccc21)C(C)CC (stereo not drawn)	none (no result: aSyn yeast inh, Abeta yeast res, TDP-43 yeast inh)
CCc1nn(CCCC(=O)N2CCN(c3cccc(OC)c3)CC2)c(=O)c2cc3occc3n12	none (no result: aSyn yeast inh)
Brc1ccc(-c2csc(-c3ccncc3)n2)cc1	TDP-43 yeast inh 11.2µM (no result: FUS suppressor)
Cc1cccc(CNC(=O)c2ccc(NC(=O)N3CCSc4ccccc43)cc2)c1	none (no result: aSyn yeast inh)
O=C(C1CCCN(c2ncnc3c2nc2n3CCCCC2)C1)N1CCN(c2ccccc2F)CC1 (stereo not drawn)	TDP-43 yeast inh 11µM
CN(C)C(=O)CCc1ccc2c3c([nH]c2c1)[C@]1(CCC2CCCC2)[C@@H](C(=O)N2CCOCC2)C[C@H](CC(=O)NCCC2=CCCCC2)C(=O)N1CC3	FUS suppressor 16µM
Cc1cccc(C)c1NC(=O)CSCc1cnn(-c2ccccc2)c1-n1cccc1	TDP-43 yeast inh 25µM (no result: aSyn yeast inh)
Cn1c2ccccc2c(=O)c2ccc(C#Cc3ccc(N)cc3)cc21	FUS suppressor inconclusive, TDP-43 yeast inh 11µM
O=C(O)CN1C(=O)/C(=C\c2cccc(OCc3ccccc3F)c2)SC1=S	Abeta yeast res 8.91µM
Cc1[nH]nc(N=CC2=C(O)CC(C)(C)CC2=O)c1-c1ccc(Cl)cc1	aSyn yeast inh inconclusive, TDP-43 yeast inh 16µM!
COc1ccccc1C(=O)NNC1=C(C(=O)C(F)(F)F)CCC1	aSyn yeast inh 3.5µM, Abeta yeast res inconclusive
CCc1ccc(-n2nc(C)c3c(C(=O)Nc4cc(C)c(Cl)cc4OC)cc(C)nc32)cc1	none (no result: aSyn yeast inh)
Cc1ccc(C(=O)Nc2ccc3ncccc3c2)cc1	none
